The source made the active and inactive calls. Rule for the calls: active = hit-call score of the fitted dose curve at least 0.9, where 1 is the maximum; inactive = score below 0.9.
Tests used:
[1] = ATG_EGR_CIS: Attagene CIS-FACTORIAL HepG2 Assay for human Early Growth Response 1 (EGR1) (AID 2282938); details: HepG2 Attagene CIS-FACTORIAL EGR reporter mRNA; actives raise or lower the signal
In short: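 Read-out: fluorescent reporter-mRNA fragments resolved by capillary electrophoresis after RT-PCR, 24 h post-dose in transiently transfected HepG2. Endogenous transcription-factor activity reported via cis-element-regulated reporter units; gain or loss fitted relative to DMSO.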

[2] = ATG_M_19_CIS: Attagene CIS-FACTORIAL HepG2 Assay for M19 Transcription Factor (Internal Marker) (AID 2282939); details: HepG2 Attagene CIS-FACTORIAL M19 internal marker reporter; actives raise or lower the signal
In short: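 Signals come from fluorescence of labelled reporter-specific PCR fragments resolved by capillary electrophoresis, following 24 h treatment of HepG2 cells transfected with cis-promoter reporter units; activity was fitted in both directions relative to DMSO.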

[3] = ATG_ERE_CIS: Attagene CIS-FACTORIAL HepG2 Assay for Estrogen Response Element (ERE) (AID 2282940); details: HepG2 ERE cis-reporter, Attagene RNA transcript; actives raise or lower the signal
In short: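 Fluorescence of capillary-separated, FAM-labelled reporter cDNA fragments indicates reporter mRNA levels in HepG2 cells exposed to chemicals for 24 h. Transient transfection with cis-regulated units; data fitted in both directions against DMSO.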

[4] = ATG_Ets_CIS: Attagene CIS-FACTORIAL HepG2 Assay for human Erythroblast Transformation Specific (ETS) (AID 2282941); details: HepG2 ETS cis-reporter transcription; AC50: actives raise or lower the signal unless noted; outcome: actives raise or lower the signal unless noted
In short: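 HepG2 cells transfected with multiple cis-regulated reporter units measuring endogenous ETS-driven transcription, 24 h after dosing. Reporter mRNA quantified by RT-PCR with capillary electrophoresis; bidirectional fit relative to DMSO.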

[5] = target: Hepatocyte nuclear factor 3-beta (Homo sapiens) (UniProt Q9Y261); test: ATG_FoxA2_CIS: Attagene CIS-FACTORIAL HepG2 Assay for human Forkhead box A2 (FOXA2) (AID 2282942); details: HepG2 cis-reporter transcription factor activity, 24 h; actives raise or lower the signal
In short: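 Readout: fluorescent reporter transcripts resolved by capillary electrophoresis after RT-PCR. Transiently transfected HepG2, 24 h compound exposure, endogenous TF activity at cis promoter elements. Gain or loss of signal fitted relative to DMSO.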

[6] = ATG_FoxO_CIS: Attagene CIS-FACTORIAL HepG2 Assay for human Forkhead box O (FoxO) (AID 2282943); details: HepG2 Attagene cis-reporter, FoxO element, mRNA; actives raise or lower the signal
In short: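 HepG2, transient MRTU transfection (cis element, endogenous TFs). Dose 24 h. TriZol RNA → oligo(dT) RT → PCR → 6-FAM primer extension → HpaI cut → CE. Gain/loss vs DMSO.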

[7] = ATG_GATA_CIS: Attagene CIS-FACTORIAL HepG2 Assay for human GATA Binding Protein (AID 2282944); details: HepG2 GATA cis-element reporter, Attagene multiplex mRNA; actives raise or lower the signal
In short: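 After transfecting HepG2 cells with multiple cis-regulated reporter units, chemicals are dosed for 24 h; isolated RNA undergoes RT-PCR and fluorescent labeling before capillary electrophoresis, with activity expressed against DMSO.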

[8] = ATG_GLI_CIS: Attagene CIS-FACTORIAL HepG2 Assay for human Zinc Finger Protein GLI1 (AID 2282945); details: HepG2, Attagene cis-factorial reporter mRNA, GLI element; actives raise or lower the signal
In short: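 Bidirectional curve fits relative to DMSO, using reporter mRNA levels from RT-PCR plus capillary electrophoresis. Cells were HepG2 transiently carrying cis-regulated reporter constructs, harvested 24 h after dosing.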

[9] = target: Bile acid receptor (Homo sapiens) (UniProt Q96RI1); test: ATG_IR1_CIS: Attagene CIS-FACTORIAL HepG2 Assay for human Nuclear Receptor Subfamily 1 Group H Member 4 (NR1H4), IR1 submotif (AID 2282946); details: IR1 reporter transcription, actives raise or lower the signal
In short: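 Cells (human HepG2) carry transiently transfected cis-promoter reporter transcription units. Compounds are incubated 24 h, total RNA is reverse-transcribed and amplified, and labelled fragments are resolved by capillary electrophoresis. Curves use DMSO as baseline.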

[10] = ATG_GRE_CIS: Attagene CIS-FACTORIAL HepG2 Assay for human Glucocorticoid Response Elements (GRE) (AID 2282947); details: HepG2 GRE cis-reporter, Attagene multiplex mRNA; AC50: actives raise or lower the signal unless noted; outcome: actives raise or lower the signal unless noted
In short: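 Assay uses human hepatoma HepG2 cells transfected with cis-promoter reporter units, exposed 24 h. mRNA from reporters detected by RT-PCR plus capillary electrophoresis; DMSO serves as negative control and baseline.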

[11] = ATG_ISRE_CIS: Attagene CIS-FACTORIAL HepG2 Assay for human Interferon Regulatory Factor 1 (IRF1) binding to an Interferon-Stimulated Response Element (ISRE) (AID 2282948); details: HepG2 ISRE cis-reporter (Attagene), mRNA transcription readout; actives raise or lower the signal
In short: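 Transiently transfected HepG2 cells carrying cis-element reporter units, dosed 24 hours. Reporter mRNA quantified by RT-PCR, fluorescent primer extension, HpaI digestion and capillary electrophoresis. Bidirectional fitting relative to DMSO.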

[12] = ATG_M_32_CIS: Attagene CIS-FACTORIAL HepG2 Assay for M32 Transcription Factor (Internal Marker) (AID 2282949); details: HepG2 Attagene cis-factorial M32 reporter, mRNA; actives raise or lower the signal;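 note: background control marker of the multiplexed CIS panel rather than a real target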
In short: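 Internal background marker read-out: RT-PCR/capillary electrophoresis fluorescence of reporter transcripts from transiently transfected HepG2 cells after 24 h chemical exposure. Activity fitted bidirectionally relative to DMSO negative control.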

[13] = ATG_M_06_CIS: Attagene CIS-FACTORIAL HepG2 Assay for M06 Transcription Factor (Internal Marker) (AID 2282950); details: HepG2 Attagene CIS-FACTORIAL M06 internal marker reporter; actives raise or lower the signal
In short: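 HepG2 liver cells, 24 h exposure. Reporter transcripts from transfected cis-element constructs quantified by RT-PCR/capillary electrophoresis fluorescence. Bidirectional curve fit against DMSO.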

[14] = target: Hypoxia-inducible factor 1-alpha (Homo sapiens) (UniProt Q16665); test: ATG_HIF1a_CIS: Attagene CIS-FACTORIAL HepG2 Assay for human Hypoxia Inducible Factor 1 (HIF1A) (AID 2282951); details: HepG2 Attagene cis-factorial HIF1a reporter transcription; actives raise or lower the signal
In short: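 RT-PCR/capillary electrophoresis fluorescence readout of reporter transcripts from endogenous-TF-driven cis elements in transfected HepG2 cells, 24 h exposure; activity fitted in both directions against DMSO controls.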

[15] = target: Hepatocyte nuclear factor 6 (Homo sapiens) (UniProt Q9UBC0); test: ATG_HNF6_CIS: Attagene CIS-FACTORIAL HepG2 Assay for human Hepatocyte Nuclear Factor 6 (HNF6) (AID 2282952); details: HepG2 Attagene cis-factorial HNF6 reporter transcription; actives raise or lower the signal
In short: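 Transiently transfected HepG2 cells expressing cis-regulated reporter transcription units were exposed to chemical for 24 h in a 24-well format. Reporter transcript abundance was determined by fluorescence capillary electrophoresis.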

[16] = target: Heat shock factor protein 1 (Homo sapiens) (UniProt Q00613); test: ATG_HSE_CIS: Attagene CIS-FACTORIAL HepG2 Assay for human Heat Shock Transcription Factor 1 (HSE) (AID 2282953); details: HepG2 HSE cis-reporter, Attagene RNA transcription; actives raise or lower the signal
In short: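 Endogenous transcription factor activity captured via cis-promoter reporter units transfected into HepG2; treatment lasted 24 h. Fluorescence intensity of reporter fragments analysed with bidirectional curve fitting, DMSO baseline.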

[17] = ATG_MRE_CIS: Attagene CIS-FACTORIAL HepG2 Assay for human Metal Responsive Element (MRE) (AID 2282954); details: HepG2 MRE cis-reporter transcription, Attagene multiplex; actives raise or lower the signal
In short: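 After a 24 h chemical exposure, transiently transfected HepG2 cells yield RNA whose reporter sequences are amplified, FAM-labelled and sized by capillary electrophoresis. Curves are fitted bidirectionally relative to DMSO.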

[18] = ATG_PBREM_CIS: Attagene CIS-FACTORIAL HepG2 Assay for human Phenobarbital-responsive Enhancer Module (PBREM) (AID 2282955); details: HepG2 PBREM cis-reporter, Attagene multiplexed transcription; actives raise or lower the signal
In short: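 Reporter mRNA read by RT-PCR, 6-FAM primer extension, HpaI digestion and capillary electrophoresis. Transfected HepG2 cells, 24 h compound exposure. Gain or loss of signal fitted bidirectionally relative to DMSO baseline.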

[19] = target: Paired box protein Pax-6 (Homo sapiens) (UniProt P26367); test: ATG_Pax6_CIS: Attagene CIS-FACTORIAL HepG2 Assay for human Paired Box 6 (PAX6) (AID 2282956); details: HepG2 CIS-FACTORIAL PAX6 reporter transcription, RNA readout; actives raise or lower the signal
In short: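 HepG2 cells transiently transfected with cis-promoter-driven multiplexed reporter units sensing endogenous transcription factor activity; 24 h chemical exposure. Reporter mRNA quantified by RT-PCR, 6-FAM labelling, HpaI digestion and capillary electrophoresis; bidirectional fit versus DMSO baseline.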

[20] = ATG_PXRE_CIS: Attagene CIS-FACTORIAL HepG2 Assay for human Pregnane X Receptor Element (PXRE) (AID 2282957); details: HepG2 Attagene CIS-FACTORIAL PXRE reporter, mRNA; actives raise or lower the signal
In short: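 Cis-element reporter mRNA in human hepatoma HepG2 cells is measured 24 h post-dosing by RT-PCR, primer-extension labeling and capillary electrophoresis; gain or loss of signal is fitted relative to DMSO.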

Hepatocyte nuclear factor 3-beta (Homo sapiens), sequence (Q9Y261 whole entry, looked up): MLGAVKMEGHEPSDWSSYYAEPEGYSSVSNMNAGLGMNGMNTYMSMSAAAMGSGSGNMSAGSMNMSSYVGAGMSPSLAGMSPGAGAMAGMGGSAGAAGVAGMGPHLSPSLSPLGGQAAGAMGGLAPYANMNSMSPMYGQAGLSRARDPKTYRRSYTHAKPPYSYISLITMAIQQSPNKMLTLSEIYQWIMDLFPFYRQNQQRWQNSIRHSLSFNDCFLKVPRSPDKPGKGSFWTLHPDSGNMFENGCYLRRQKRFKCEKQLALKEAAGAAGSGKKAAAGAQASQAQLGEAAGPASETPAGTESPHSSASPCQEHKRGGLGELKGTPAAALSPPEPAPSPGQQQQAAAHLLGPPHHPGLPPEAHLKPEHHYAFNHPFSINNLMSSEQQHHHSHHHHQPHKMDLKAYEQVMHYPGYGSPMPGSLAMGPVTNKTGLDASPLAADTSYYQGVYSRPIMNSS
Heat shock factor protein 1 (Homo sapiens), sequence (Q00613 whole entry, looked up, the tested form may be a part): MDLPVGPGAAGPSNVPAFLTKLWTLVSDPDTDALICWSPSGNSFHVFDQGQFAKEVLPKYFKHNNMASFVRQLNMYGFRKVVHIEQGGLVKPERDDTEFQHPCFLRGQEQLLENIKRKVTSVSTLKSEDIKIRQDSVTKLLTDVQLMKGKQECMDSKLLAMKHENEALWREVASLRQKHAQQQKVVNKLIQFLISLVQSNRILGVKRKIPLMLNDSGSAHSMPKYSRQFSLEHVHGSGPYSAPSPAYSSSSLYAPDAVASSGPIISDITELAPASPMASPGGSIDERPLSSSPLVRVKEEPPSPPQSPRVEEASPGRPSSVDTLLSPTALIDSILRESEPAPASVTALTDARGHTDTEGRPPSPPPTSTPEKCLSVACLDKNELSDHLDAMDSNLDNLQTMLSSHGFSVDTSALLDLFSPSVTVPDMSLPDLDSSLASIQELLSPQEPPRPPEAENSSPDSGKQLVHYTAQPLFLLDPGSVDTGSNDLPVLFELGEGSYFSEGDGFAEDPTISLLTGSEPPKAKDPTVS
Hepatocyte nuclear factor 6 (Homo sapiens), sequence (Q9UBC0 whole entry, looked up): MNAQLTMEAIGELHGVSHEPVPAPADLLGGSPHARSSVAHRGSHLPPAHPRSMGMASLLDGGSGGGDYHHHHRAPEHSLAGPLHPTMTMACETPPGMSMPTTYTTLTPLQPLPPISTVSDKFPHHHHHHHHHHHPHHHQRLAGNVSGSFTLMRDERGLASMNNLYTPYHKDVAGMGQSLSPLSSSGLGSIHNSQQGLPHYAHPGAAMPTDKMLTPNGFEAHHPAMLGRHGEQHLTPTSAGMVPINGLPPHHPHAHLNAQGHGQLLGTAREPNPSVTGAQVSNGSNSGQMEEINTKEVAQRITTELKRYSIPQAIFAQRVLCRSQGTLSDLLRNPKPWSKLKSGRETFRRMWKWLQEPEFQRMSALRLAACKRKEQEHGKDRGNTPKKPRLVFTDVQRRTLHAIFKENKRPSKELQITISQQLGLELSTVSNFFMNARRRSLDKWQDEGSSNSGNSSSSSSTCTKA
Hypoxia-inducible factor 1-alpha (Homo sapiens), sequence (Q16665 whole entry, looked up): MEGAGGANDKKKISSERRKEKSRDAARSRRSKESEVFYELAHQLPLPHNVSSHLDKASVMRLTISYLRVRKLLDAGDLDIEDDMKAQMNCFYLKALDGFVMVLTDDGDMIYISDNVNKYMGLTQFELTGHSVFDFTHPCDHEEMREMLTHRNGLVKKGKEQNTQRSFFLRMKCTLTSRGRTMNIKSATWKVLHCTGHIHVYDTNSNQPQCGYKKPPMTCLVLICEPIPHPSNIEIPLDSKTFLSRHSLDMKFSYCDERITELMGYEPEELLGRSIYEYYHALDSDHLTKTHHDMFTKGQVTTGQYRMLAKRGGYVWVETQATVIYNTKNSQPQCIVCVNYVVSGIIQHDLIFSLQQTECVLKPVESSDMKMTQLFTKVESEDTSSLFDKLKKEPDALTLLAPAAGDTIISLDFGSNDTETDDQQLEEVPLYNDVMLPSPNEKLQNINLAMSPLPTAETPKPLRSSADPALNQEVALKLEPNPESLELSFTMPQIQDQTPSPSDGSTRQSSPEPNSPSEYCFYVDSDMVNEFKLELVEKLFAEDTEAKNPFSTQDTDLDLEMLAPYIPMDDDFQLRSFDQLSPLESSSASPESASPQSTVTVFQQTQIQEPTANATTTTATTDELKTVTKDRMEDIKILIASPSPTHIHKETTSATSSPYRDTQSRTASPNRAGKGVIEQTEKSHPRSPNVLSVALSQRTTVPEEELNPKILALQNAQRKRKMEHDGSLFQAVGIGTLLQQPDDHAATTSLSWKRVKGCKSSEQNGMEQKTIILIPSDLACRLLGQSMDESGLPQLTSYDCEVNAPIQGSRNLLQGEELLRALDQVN
Paired box protein Pax-6 (Homo sapiens), sequence (P26367 whole entry, looked up): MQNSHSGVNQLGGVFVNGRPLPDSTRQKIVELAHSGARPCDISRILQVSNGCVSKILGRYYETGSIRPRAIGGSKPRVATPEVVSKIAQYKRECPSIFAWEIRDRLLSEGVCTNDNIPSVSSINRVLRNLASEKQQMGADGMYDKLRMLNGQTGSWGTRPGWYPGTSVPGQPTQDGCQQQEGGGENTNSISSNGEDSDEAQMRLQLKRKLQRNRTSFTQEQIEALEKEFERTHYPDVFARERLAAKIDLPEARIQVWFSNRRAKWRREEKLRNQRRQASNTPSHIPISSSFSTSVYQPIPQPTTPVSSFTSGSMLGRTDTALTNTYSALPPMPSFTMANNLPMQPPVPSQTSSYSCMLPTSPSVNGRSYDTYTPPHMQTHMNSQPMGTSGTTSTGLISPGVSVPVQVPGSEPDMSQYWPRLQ
Bile acid receptor (Homo sapiens), sequence (Q96RI1 whole entry, looked up, the tested form may be a part): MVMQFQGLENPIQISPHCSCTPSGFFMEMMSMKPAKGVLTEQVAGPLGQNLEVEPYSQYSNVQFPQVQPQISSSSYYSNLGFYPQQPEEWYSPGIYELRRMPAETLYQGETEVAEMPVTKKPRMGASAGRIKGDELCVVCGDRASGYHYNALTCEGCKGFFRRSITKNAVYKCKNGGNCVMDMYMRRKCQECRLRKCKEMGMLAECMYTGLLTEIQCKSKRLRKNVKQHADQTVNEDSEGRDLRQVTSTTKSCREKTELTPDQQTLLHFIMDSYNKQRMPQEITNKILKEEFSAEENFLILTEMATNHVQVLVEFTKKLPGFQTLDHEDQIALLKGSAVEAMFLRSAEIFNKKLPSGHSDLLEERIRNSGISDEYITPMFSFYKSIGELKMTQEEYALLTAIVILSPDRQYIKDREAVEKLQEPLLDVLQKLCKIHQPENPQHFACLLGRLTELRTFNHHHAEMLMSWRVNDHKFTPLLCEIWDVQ

CC(C)(c1ccc(Oc2ccc(N)cc2)cc1)c1ccc(Oc2ccc(N)cc2)cc1
outcome [1]: inactive | outcome [2]: inactive | outcome [3]: inactive | outcome [4]: inactive | outcome [5]: inactive | outcome [6]: inactive | outcome [7]: inactive | outcome [8]: inactive | outcome [9]: inactive | outcome [10]: inactive | outcome [11]: inactive | outcome [12]: inactive | outcome [13]: inactive | outcome [14]: inactive | outcome [15]: inactive | outcome [16]: inactive | AC50 [17]: 2.77 µM (active) | outcome [18]: inactive | outcome [19]: inactive | AC50 [20]: 2.01 µM (active)

O=P(O)(O)CCC(F)(F)C(F)(F)C(F)(F)C(F)(F)C(F)(F)C(F)(F)F
outcome [1]: inactive | outcome [2]: inactive | outcome [3]: inactive | outcome [4]: inactive | outcome [5]: inactive | outcome [6]: inactive | outcome [7]: inactive | outcome [8]: inactive | outcome [9]: inactive | outcome [10]: inactive | outcome [11]: inactive | outcome [12]: inactive | outcome [13]: inactive | outcome [14]: inactive | outcome [15]: inactive | outcome [16]: inactive | outcome [17]: inactive | outcome [18]: inactive | outcome [19]: inactive | outcome [20]: inactive

O=P(O)(O)CCC(F)(F)C(F)(F)C(F)(F)C(F)(F)C(F)(F)C(F)(F)C(F)(F)C(F)(F)F
outcome [1]: inactive | outcome [2]: inactive | outcome [3]: inactive | outcome [4]: inactive | outcome [5]: inactive | outcome [6]: inactive | outcome [7]: inactive | outcome [8]: inactive | outcome [9]: inactive | outcome [10]: inactive | outcome [11]: inactive | outcome [12]: inactive | outcome [13]: inactive | outcome [14]: inactive | outcome [15]: inactive | outcome [16]: inactive | outcome [17]: inactive | outcome [18]: inactive | outcome [19]: inactive | outcome [20]: inactive

O=C(Nc1cccc([N+](=O)[O-])c1)c1cc2ccccc2cc1O
outcome [1]: inactive | outcome [2]: inactive | AC50 [3]: 3.32 µM (active) | outcome [4]: inactive | outcome [5]: inactive | outcome [6]: inactive | outcome [7]: inactive | outcome [8]: inactive | outcome [9]: inactive | outcome [10]: inactive | outcome [11]: inactive | outcome [12]: inactive | outcome [13]: inactive | outcome [14]: inactive | outcome [15]: inactive | outcome [16]: inactive | outcome [17]: inactive | AC50 [18]: 3.64 µM (active) | outcome [19]: inactive | AC50 [20]: 6.79 µM (active)

O=S(=O)(c1ccc(OCc2ccccc2)cc1)c1ccccc1O
AC50 [1]: 33.4 µM (active) | outcome [2]: inactive | outcome [3]: inactive | AC50 [4]: 33.4 µM (active) | outcome [5]: inactive | AC50 [6]: 50.8 µM (active) | AC50 [7]: 55.4 µM (active) | AC50 [8]: 51.1 µM (active) | AC50 [9]: 56 µM (active) | AC50 [10]: 42.4 µM (active) | AC50 [11]: 48.7 µM (active) | outcome [12]: inactive | outcome [13]: inactive | AC50 [14]: 33.4 µM (active) | AC50 [15]: 61.3 µM (active) | AC50 [16]: 44.2 µM (active) | AC50 [17]: 40.9 µM (active) | AC50 [18]: 24.1 µM (active) | AC50 [19]: 33.4 µM (active) | AC50 [20]: 7.94 µM (active)

Reference: PubChem BioAssay (EPA / NIEHS)
